PubChem BioAssay
Where “and” joins values, the source holds several entries; their conditions need not be identical. Identical values can stand only once. Calls of active or inactive are those of the source.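 Rule for the calls, unless noted: active = normalized viability below 100% at a tested concentration; inactive = the rest.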

Columns and labels:
[1] = stimulators of nuclear beta-catenin in C2C12, primary screen, imaging, WNT3A-conditioned medium, mouse C2C12, NPC library (AID 1117326; in the data active = nuclear beta-catenin stimulation mostly above about 4.2%, no sharp cut-off; inactive = mostly below about 10%); conditions: stronger effect = higher value
[2] = stimulators of insulin release from INS-1E, primary screen, cell-based, 5 mM glucose, NPC library (AID 1117329;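 active = compound raises insulin release from rat beta cells at 5 mM glucose, no numeric limit stated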); conditions: rat INS-1E insulin secretion, at 10 µM, stronger effect = higher value
[3] = growth inhibition of GSK3B-pretreated HCT116 cells – cell-based, CellTiter-Glo, 0.2 to 20 µM (AID 1117336;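 active = compounds lowering colon cancer cell viability after pretreatment blocking the GSK3B kinase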); conditions: HCT116 viability after GSK3B inhibitor, at 20 µM, stronger effect = higher value
[4] = inhibition of endothelial tube formation, primary screen, imaging, VEGF stimulated, CD31 staining, tube area, NPC library (AID 1117340;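 active = compound that reduces growth-factor-driven endothelial tube area in a mixed cell culture, no cutoff stated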); conditions: VEGF-stimulated ADSC/ECFC co-culture, at 10 µM, stronger effect = higher value
[5] = glucagon-like peptide 1 release enhancers, primary assay, NCI-H716 cell line, NPC library (AID 1117341;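 active = compound raises GLP1 secretion from the human gut endocrine cells, with no numeric limit stated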); conditions: NCI-H716 cells, at 10 µM, stronger effect = higher value
[6] = HCT116 colon cancer cell growth inhibition, primary screen, CellTiter-Glo luminescence, NPC library (AID 1117342;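 active = compounds that lower survival of HCT116 colon cancer cells in the luminescence readout, no numeric limit stated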); conditions: at 20 µM (top of the series)
[7] = CellTiter-Glo luminescent readout of SW480 viability loss, NPC library primary (AID 1117343;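 active = compounds that lower viability of the colon cancer cells in the luminescence readout, with no numeric limit stated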); conditions: CellTiter-Glo luminescence; at 20 µM (top of the series)
[8] = decreased DLD-1 cellular survival, CellTiter-Glo luminescent readout, NPC compound collection, primary HTS (AID 1117346;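 active = compounds that lower survival of DLD-1 colon cancer cells in the luminescence readout, no cutoff given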); conditions: DLD-1 viability, CellTiter-Glo luminescence; at 20 µM (top of the series)
[9] = biological target: 6-phosphogluconate dehydrogenase, decarboxylating (Homo sapiens) (UniProt P52209); test: 6PGD enzyme inhibitors, primary screen, biochemical, human, recombinant enzyme, NADPH absorbance (AID 1159550;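 active = at least 20% inhibition of 6-phosphogluconate dehydrogenase activity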); conditions: recombinant 6PGD, NADPH absorbance 341 nm; at 10 µM; stronger effect = higher value
[10] = modulation of C. elegans fzo-1 (AID 1259413; call rule not given here;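 note: fzo-1 mutant C. elegans worms in liquid wells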); conditions: C. elegans fzo-1 modulator screen, mean read-out; stronger effect = higher value
[11] = differential killing of epithelial or mesenchymal cells, primary screen, imaging, PC-3E GFP, TEM4-18 mCherry, co-culture (AID 1345086;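 active = compounds killing one labelled cell type while sparing the other, by normalised counts and ratio limits, not self-fluorescent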;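 for all read-outs here: cells exposed to compound for 72 h before imaging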;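 for red/green cell ratio (normalised): normalised mesenchymal count divided by normalised epithelial count so high means epithelial killing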); conditions: imaging cell counts, at 1 µM; for red/green cell ratio (normalised): actives lie on both sides, counts scaled to control wells, 1 = unselective
[12] = survival rescue of mitochondrial mutant cells in low glucose, primary screen, MELAS cybrids, Rieske KO mouse fibroblasts, CellTiter-Glo (AID 1508586;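 active = mean z-score across replicates of 1.96 or higher in either the MELAS or the Rieske mutant cell line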;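 note: z relative to plate mean and SD of compound and empty wells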)
[13] = biological target: NAD(+) hydrolase SARM1 (Homo sapiens) (UniProt Q6SZW1); test: SARM1 TIR NADase inhibitors, cell lysate, NAD-Glo luminescence (AID 1508614;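 active = compound whose remaining NAD level is above about 45 nM, limit read from the data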;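 note: higher remaining NAD means stronger inhibition of SARM1 NADase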); conditions: SAM-TIR HEK293T lysate NADase, at 1 µM, stronger effect = higher value
[14] = biological target: Mitogen-activated protein kinase 7 (Homo sapiens) (UniProt Q13164); test: ERK5 transactivation activators in reporter cells, primary screen, cell-based, HTS (AID 1508626;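 active = luciferase signal above three times the same-plate solvent-only control wells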;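 note: luciferase driven by Gal4-ERK5 fusion binding five Gal4 sites before minimal TATA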); conditions: HeLa Gal4-ERK5 transactivation, 18 h, at 5 µM, stronger effect = higher value
F380Y = test: modulators of BK channel variants, profiling panel, selectivity assay, cell-based, U2OS BacMam, thallium flux, beta subunits (AID 1259406;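 active = thallium flux through the channel raised or lowered by more than 3 SD from vehicle-only wells, actives on both sides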;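 note: initial slope of Thallos dye fluorescence rise after thallium is added; log ratio against the mean of 0.3% DMSO vehicle wells on the same plate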); conditions: at 30 µM
F380Y/beta1 = test: as above; conditions: at 30 µM
F380Y/beta2Delta = test: as above; conditions: at 30 µM
[15] = ovarian cancer cell viability with rucaparib, profiling panel, oncology-focused library, rucaparib conditional (AID 1508598); conditions: patient-derived ovarian cancer cells, CellTiter-Glo viability, 144 h, stronger effect = lower value
[16] = measured here: epithelial PC-3E GFP cell survival
[17] = measured here: mesenchymal TEM4-18 mCherry cell survival
[18] = MELAS cybrid survival, CellTiter-Glo 48 h, stronger effect = higher value
[19] = Rieske KO mouse fibroblast survival, CellTiter-Glo 72 h

Sequence of Mitogen-activated protein kinase 7 (Homo sapiens) (Q13164 whole entry, looked up, the tested form may be a part): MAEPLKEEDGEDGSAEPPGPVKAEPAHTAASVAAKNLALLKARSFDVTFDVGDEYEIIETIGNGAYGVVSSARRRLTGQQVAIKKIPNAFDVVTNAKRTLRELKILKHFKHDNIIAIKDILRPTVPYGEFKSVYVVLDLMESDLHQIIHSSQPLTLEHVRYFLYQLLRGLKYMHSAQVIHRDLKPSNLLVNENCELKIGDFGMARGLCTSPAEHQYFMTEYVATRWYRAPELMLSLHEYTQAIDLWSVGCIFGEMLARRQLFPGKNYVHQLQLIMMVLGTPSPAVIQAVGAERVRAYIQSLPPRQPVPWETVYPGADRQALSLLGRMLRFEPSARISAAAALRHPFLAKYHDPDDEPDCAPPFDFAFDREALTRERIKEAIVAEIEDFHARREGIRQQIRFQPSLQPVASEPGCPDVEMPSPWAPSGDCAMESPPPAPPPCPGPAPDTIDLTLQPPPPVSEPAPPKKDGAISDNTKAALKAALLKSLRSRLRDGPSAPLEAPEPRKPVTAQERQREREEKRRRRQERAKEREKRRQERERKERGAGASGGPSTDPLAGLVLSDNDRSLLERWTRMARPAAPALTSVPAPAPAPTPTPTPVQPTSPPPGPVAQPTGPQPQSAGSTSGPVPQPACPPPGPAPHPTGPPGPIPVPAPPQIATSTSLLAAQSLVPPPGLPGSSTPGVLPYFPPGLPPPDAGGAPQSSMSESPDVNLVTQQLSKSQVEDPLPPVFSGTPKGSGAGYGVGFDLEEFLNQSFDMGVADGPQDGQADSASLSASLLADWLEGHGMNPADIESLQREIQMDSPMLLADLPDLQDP
Sequence of NAD(+) hydrolase SARM1 (Homo sapiens) (Q6SZW1 whole entry, looked up, the tested form may be a part): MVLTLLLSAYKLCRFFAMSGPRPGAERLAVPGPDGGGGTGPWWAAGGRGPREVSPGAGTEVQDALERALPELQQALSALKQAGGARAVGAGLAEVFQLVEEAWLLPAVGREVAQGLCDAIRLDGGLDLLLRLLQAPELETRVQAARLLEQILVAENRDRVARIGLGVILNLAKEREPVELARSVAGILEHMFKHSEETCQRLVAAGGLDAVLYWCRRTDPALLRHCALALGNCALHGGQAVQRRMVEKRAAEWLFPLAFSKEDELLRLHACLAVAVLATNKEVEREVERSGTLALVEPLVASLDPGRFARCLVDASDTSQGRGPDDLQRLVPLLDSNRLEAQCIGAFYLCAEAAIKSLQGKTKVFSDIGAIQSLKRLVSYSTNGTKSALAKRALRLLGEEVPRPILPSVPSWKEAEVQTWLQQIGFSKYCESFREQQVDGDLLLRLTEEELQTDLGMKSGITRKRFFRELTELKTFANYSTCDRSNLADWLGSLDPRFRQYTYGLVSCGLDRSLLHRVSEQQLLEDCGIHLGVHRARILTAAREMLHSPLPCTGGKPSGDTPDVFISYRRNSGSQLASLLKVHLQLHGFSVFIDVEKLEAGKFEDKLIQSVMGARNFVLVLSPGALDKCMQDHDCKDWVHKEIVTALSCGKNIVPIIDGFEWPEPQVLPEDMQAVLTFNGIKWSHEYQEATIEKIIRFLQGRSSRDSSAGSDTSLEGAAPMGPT
Sequence of 6-phosphogluconate dehydrogenase, decarboxylating (Homo sapiens) (P52209 whole entry, looked up): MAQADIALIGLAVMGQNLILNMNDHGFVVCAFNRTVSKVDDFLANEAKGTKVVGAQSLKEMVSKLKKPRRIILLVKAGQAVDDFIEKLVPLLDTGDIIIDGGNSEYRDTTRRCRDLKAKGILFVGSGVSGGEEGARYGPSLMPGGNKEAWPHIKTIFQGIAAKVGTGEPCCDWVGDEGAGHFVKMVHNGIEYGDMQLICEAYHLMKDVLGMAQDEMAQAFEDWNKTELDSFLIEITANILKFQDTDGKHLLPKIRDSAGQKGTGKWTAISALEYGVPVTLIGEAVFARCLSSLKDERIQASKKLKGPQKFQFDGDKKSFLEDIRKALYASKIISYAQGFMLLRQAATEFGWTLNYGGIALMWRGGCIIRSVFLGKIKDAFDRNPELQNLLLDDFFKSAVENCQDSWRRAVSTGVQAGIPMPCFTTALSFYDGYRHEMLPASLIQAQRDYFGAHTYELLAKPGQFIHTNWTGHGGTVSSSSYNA

O=C(O)c1cccnc1
1.11: normalised cell number [11, 17]
-0.5%: nuclear beta-catenin stimulation ([1]; stimulation, at 2 µM)
inactive: nuclear beta-catenin stimulation ([1]; at 10 µM) -0.4% | insulin secretion stimulation [2] -1.6% | viability decrease [3] -0.65% | tube area decrease [4] -17.1% | GLP1 secretion stimulation [5] -5.4% | inhibition of viability [6] -15.8% | viability decrease (inhibition) [7] 37.9% | viability decrease (inhibition) [8] 4.6% | inhibition [9] -13.9% | mean signal [10] 255 | red/green cell ratio (normalised) [11] 1.22 | z-score [12, 18] -0.357 and 0.00203 | remaining NAD [13] 10 nM | luciferase signal [14] 44 AU | log fold change Tl+ flux (F380Y) -0.0113 | log fold change Tl+ flux (F380Y/beta1) 0.00202 | log fold change Tl+ flux (F380Y/beta2Delta) 0.0201
0.576 and -0.807: z-score [12, 19]
0.91: normalised cell number [11, 16]

CC(C)C(=O)Nc1ccc([N+](=O)[O-])c(C(F)(F)F)c1
0.95: normalised cell number [11, 17]
0.92: normalised cell number [11, 16]
inactive: nuclear beta-catenin stimulation ([1]; at 10 µM) 0.6% | insulin secretion stimulation [2] 3.4% | viability decrease [3] 13.4% | tube area decrease [4] -12.8% | GLP1 secretion stimulation [5] -0.5% | inhibition of viability [6] 25.5% | viability decrease (inhibition) [7] 40.5% | viability decrease (inhibition) [8] -3.7% | inhibition [9] -5.89% | mean signal [10] 187 | red/green cell ratio (normalised) [11] 1.03 | z-score [12, 18] -0.353 and 0.314 and 0.345 | viability ([15]; at 0.000305 µM, OCI-C5x cells, with rucaparib 10 µM, 100% = cells with rucaparib alone) 102% | viability ([15]; at 0.000305 µM, OCI-C5x cells, without rucaparib) 114% | viability ([15]; at 0.000305 µM, OCI-P5x cells, without rucaparib) 103% | viability ([15]; at 0.00122 µM, OCI-C5x cells, with rucaparib 10 µM, 100% = cells with rucaparib alone) 114% | viability ([15]; at 0.00122 µM, OCI-C5x cells, without rucaparib) 115% | viability ([15]; at 0.00122 µM, OCI-P5x cells, without rucaparib) 104% | viability ([15]; at 0.00488 µM, OCI-C5x cells, with rucaparib 10 µM, 100% = cells with rucaparib alone) 111% | viability ([15]; at 0.00488 µM, OCI-C5x cells, without rucaparib) 113% | viability ([15]; at 0.00488 µM, OCI-P5x cells, with rucaparib 20 µM, 100% = cells with rucaparib alone) 107% | viability ([15]; at 0.00488 µM, OCI-P5x cells, without rucaparib) 106% | viability ([15]; at 0.0195 µM, OCI-C5x cells, with rucaparib 10 µM, 100% = cells with rucaparib alone) 114% | viability ([15]; at 0.0195 µM, OCI-C5x cells, without rucaparib) 118% | viability ([15]; at 0.0195 µM, OCI-P5x cells, with rucaparib 20 µM, 100% = cells with rucaparib alone) 104% | viability ([15]; at 0.0195 µM, OCI-P5x cells, without rucaparib) 105% | viability ([15]; at 0.0781 µM, OCI-C5x cells, with rucaparib 10 µM, 100% = cells with rucaparib alone) 112% | viability ([15]; at 0.0781 µM, OCI-C5x cells, without rucaparib) 116% | viability ([15]; at 0.0781 µM, OCI-P5x cells, with rucaparib 20 µM, 100% = cells with rucaparib alone) 103% | viability ([15]; at 0.0781 µM, OCI-P5x cells, without rucaparib) 112% | viability ([15]; at 0.313 µM, OCI-C5x cells, with rucaparib 10 µM, 100% = cells with rucaparib alone) 109% | viability ([15]; at 0.313 µM, OCI-C5x cells, without rucaparib) 109% | viability ([15]; at 0.313 µM, OCI-P5x cells, with rucaparib 20 µM, 100% = cells with rucaparib alone) 109% | viability ([15]; at 0.313 µM, OCI-P5x cells, without rucaparib) 115% | viability ([15]; at 1.25 µM, OCI-C5x cells, with rucaparib 10 µM, 100% = cells with rucaparib alone) 107% | viability ([15]; at 1.25 µM, OCI-C5x cells, without rucaparib) 118% | viability ([15]; at 1.25 µM, OCI-P5x cells, with rucaparib 20 µM, 100% = cells with rucaparib alone) 101% | viability ([15]; at 1.25 µM, OCI-P5x cells, without rucaparib) 113% | viability ([15]; at 5 µM, OCI-C5x cells, with rucaparib 10 µM, 100% = cells with rucaparib alone) 112% | viability ([15]; at 5 µM, OCI-C5x cells, without rucaparib) 133% | viability ([15]; at 5 µM, OCI-P5x cells, with rucaparib 20 µM, 100% = cells with rucaparib alone) 104% | viability ([15]; at 5 µM, OCI-P5x cells, without rucaparib) 112% | remaining NAD [13] 10 nM | luciferase signal [14] 76 AU | log fold change Tl+ flux (F380Y) 0.0165 | log fold change Tl+ flux (F380Y/beta1) 0.104 | log fold change Tl+ flux (F380Y/beta2Delta) -0.0159
-0.2%: nuclear beta-catenin stimulation ([1]; stimulation, at 2 µM)
active: viability ([15]; at 0.000305 µM, OCI-P5x cells, with rucaparib 20 µM, 100% = cells with rucaparib alone) 93.2% | viability ([15]; at 0.00122 µM, OCI-P5x cells, with rucaparib 20 µM, 100% = cells with rucaparib alone) 98.6%
0.471 and 0.28 and 0.177: z-score [12, 19]
